According to PubChem BioAssay:
The source made the active and inactive calls.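 Rule for the calls, unless noted: active = mean inhibition above 46.5%, the solvent-only control mean plus 3 SD; inactive = the rest.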

System: transactivating tegument protein VP16 (Human herpesvirus 1)
Test: VP16 transactivation reporter inhibitors, counter-screen for SRC2 inhibitor project, cell-based, luminescence, single concentration (AID 652007; in the data active = inhibition above about 36%)
Details: cell-based VP16 transactivation luciferase reporter, at 8.9 µM, hits give high values

Row | Compound | inhibition
1 | CCOC(=O)[C@]12CCCC=C1N(Cc1cccc3ccccc13)C(=O)[C@H](CC(=O)N1CCOCC1)C2 | -7.43% (inactive)
2 | Cc1cc(=O)c2ccccc2n1Cc1ccccc1 | -10.6% (inactive)
3 | Cc1cc(Cl)ccc1OCCCC(=O)NO | 6.12% (inactive)
4 | CC1CN(C(=O)CCC(=O)N2CCN(c3cccc(C(F)(F)F)c3)CC2)c2ccccc2O1 (stereo not given) | 15.6% (inactive)
5 | COc1cc(NC(=O)CSc2nnc3c(C)cc4cc(C)cc(C)c4n23)c(C(=O)O)cc1OC | -9.86% (inactive)
6 | COc1ccc2nc(NC(=O)C3CCN(S(=O)(=O)c4cccc5nsnc45)CC3)sc2c1 | 39.9% (active)
7 | COc1ccc2c(c1)CCCN2C(=O)C1CCCN(S(=O)(=O)c2ccc(C(C)(C)C)cc2)C1 (stereo not given) | -3.95% (inactive)
8 | CCC/C(C#Cc1cc(OC)cc(OC)c1)=C1/c2ccccc2C(=O)N1c1ccccc1 | 3.37% (inactive)
9 | O=C(CCCN1C(=O)/C(=C/c2cccs2)SC1=S)Nc1ccccn1 | 12.4% (inactive)
10 | c1nnc2c3c4c(sc3ncn12)CCC4 | 4.85% (inactive)
11 | CCOc1ccc(/C=C/c2c([N+](=O)[O-])c(=O)n(C)c(=O)n2C)cc1 | 7.01% (inactive)
12 | CC(=O)Nc1c([N+](=O)[O-])cc(C)c(Cl)c1[N+](=O)[O-] | -10.7% (inactive)
13 | Cc1csc2ncnc(N3CCN(C(=O)Nc4ccc(OC(F)(F)F)cc4)CC3)c12 | 1.45% (inactive)
14 | O=C1NC(Cc2ccc(O)cc2)c2nc3cc(Cl)ccc3c(=O)n2-c2ncccc21 (stereo not given) | -1.01% (inactive)
15 | COc1ccc(-c2nnc(SCc3cccc(F)c3)n2-c2ccccc2)cc1 | -12.4% (inactive)
16 | O=C(NC1CCCC1)C(c1ccccc1)n1c(CSCCOc2ccccc2)nc2ccccc21 (stereo not given) | 47.1% (active)
17 | Cc1ccc(S(=O)(=O)NNC(=O)c2sc(=S)n(C)c2C)cc1 | -4.43% (inactive)
18 | O=C(CN1CCN(S(=O)(=O)c2ccc(F)c(F)c2)CC1)Nc1ccccc1C(=O)NC1CC1 | -15.4% (inactive)
19 | CC(C(=O)NC(C)(C)C)N(C(=O)CS(=O)CC(=O)Nc1ccc(F)cc1)c1ccccc1F (stereo not given) | 2.18% (inactive)
20 | COc1ccc(/C=C2\SC(=S)N(CCCC(=O)NNC(=O)c3ccccc3O)C2=O)cc1 | 89.9% (active)

Row | Compound | inhibition
21 | COc1ccccc1NC(=S)N1CCCCCC1 | -7.33% (inactive)
22 | CCn1c(C2CCN(S(=O)(=O)c3ccc(OC)cc3)CC2)n[nH]c1=S | -1.12% (inactive)
23 | COc1ccc(S(=O)(=O)N2CCCCCC2)cc1C(=O)NCc1ccco1 | -3.91% (inactive)
24 | O=S1(=O)CCS(=O)(=O)C1c1ccccc1 | 15.8% (inactive)
25 | O=S(=O)(c1ccccc1)N1CCC(O)(CSc2ccc(F)cc2)CC1 | -1.83% (inactive)
26 | COc1ccc(-c2nc(NC(=O)C3CC(=O)N(c4ccc5c(c4)OCCO5)C3)sc2C)cc1 (stereo not given) | -6.3% (inactive)
27 | Cc1cccc(NS(=O)(=O)c2ccc(C)c(C(=O)NC3CCN(Cc4ccccc4)CC3)c2)c1 | 8.2% (inactive)
28 | CC(=O)Nc1ccc(Nc2cc(C)nc3c(-c4ccccc4)cnn23)cc1 | -21.3% (inactive)
29 | Cc1cc(C)c2c3c(sc2n1)C(=O)N(c1ccccc1C)CC(=O)N3 | 4.42% (inactive)
30 | CC(C)c1ccccc1NC(=O)COC(=O)CCN1C(=O)/C(=C\C=C\c2ccccc2)SC1=S | 45.2% (active)
31 | CCOC(=O)N1C(=O)[C@@](c2ccc(Cl)cc2)(C(C)C)N1C(=O)OCC | -14% (inactive)
32 | O=C(N=C1SC2CS(=O)(=O)CC2N1Cc1ccccc1)C1CCCO1 (stereo not given) | -0.59% (inactive)
33 | COc1ccccc1NC(=O)C(C)OC(=O)c1cc2ccccc2[nH]1 (stereo not given) | 15.9% (inactive)
34 | O=S(=O)(Cc1ccccc1Cl)NCCc1ccc(F)cc1 | -11.3% (inactive)
35 | Cc1cccc(N(Cc2cc(=O)[nH]c3ccccc23)C(=O)CCl)c1 | 42.4% (active)
36 | O=C(c1ccccc1)N1CCN(c2ncnc3sc4c(c23)CCC4)CC1 | 19.7% (inactive)
37 | COc1ccc(NC(=O)c2cccc(N3C(=O)c4cccc([N+](=O)[O-])c4C3=O)c2)cc1 | -32.3% (inactive)
38 | O=c1[nH]sc2ccccc12 | 7.96% (inactive)
39 | COC(=O)c1cc(=O)n(-c2ccccc2)c(=Nc2ccccc2)s1 | 8.44% (inactive)
40 | COC(=O)c1ccc(CN2CCc3ccc(NC(=O)c4ccncc4)cc3C2)cc1 | -9.32% (inactive)

Biological target: Nuclear receptor coactivator 2 (Homo sapiens) (UniProt Q15596)
Test: SRC2 coactivator transcriptional activity inhibitors, confirmation, cell-based, luminescence, HEK293, triplicate (AID 652008);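 note: 0% = DMSO-treated cells and 100% = Gossypol at 36 µM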
Details: HEK293 GAL4-SRC2 luciferase reporter, at 8.9 µM, hits give high values

Nuclear receptor coactivator 2 (Homo sapiens), sequence (Q15596 whole entry, looked up): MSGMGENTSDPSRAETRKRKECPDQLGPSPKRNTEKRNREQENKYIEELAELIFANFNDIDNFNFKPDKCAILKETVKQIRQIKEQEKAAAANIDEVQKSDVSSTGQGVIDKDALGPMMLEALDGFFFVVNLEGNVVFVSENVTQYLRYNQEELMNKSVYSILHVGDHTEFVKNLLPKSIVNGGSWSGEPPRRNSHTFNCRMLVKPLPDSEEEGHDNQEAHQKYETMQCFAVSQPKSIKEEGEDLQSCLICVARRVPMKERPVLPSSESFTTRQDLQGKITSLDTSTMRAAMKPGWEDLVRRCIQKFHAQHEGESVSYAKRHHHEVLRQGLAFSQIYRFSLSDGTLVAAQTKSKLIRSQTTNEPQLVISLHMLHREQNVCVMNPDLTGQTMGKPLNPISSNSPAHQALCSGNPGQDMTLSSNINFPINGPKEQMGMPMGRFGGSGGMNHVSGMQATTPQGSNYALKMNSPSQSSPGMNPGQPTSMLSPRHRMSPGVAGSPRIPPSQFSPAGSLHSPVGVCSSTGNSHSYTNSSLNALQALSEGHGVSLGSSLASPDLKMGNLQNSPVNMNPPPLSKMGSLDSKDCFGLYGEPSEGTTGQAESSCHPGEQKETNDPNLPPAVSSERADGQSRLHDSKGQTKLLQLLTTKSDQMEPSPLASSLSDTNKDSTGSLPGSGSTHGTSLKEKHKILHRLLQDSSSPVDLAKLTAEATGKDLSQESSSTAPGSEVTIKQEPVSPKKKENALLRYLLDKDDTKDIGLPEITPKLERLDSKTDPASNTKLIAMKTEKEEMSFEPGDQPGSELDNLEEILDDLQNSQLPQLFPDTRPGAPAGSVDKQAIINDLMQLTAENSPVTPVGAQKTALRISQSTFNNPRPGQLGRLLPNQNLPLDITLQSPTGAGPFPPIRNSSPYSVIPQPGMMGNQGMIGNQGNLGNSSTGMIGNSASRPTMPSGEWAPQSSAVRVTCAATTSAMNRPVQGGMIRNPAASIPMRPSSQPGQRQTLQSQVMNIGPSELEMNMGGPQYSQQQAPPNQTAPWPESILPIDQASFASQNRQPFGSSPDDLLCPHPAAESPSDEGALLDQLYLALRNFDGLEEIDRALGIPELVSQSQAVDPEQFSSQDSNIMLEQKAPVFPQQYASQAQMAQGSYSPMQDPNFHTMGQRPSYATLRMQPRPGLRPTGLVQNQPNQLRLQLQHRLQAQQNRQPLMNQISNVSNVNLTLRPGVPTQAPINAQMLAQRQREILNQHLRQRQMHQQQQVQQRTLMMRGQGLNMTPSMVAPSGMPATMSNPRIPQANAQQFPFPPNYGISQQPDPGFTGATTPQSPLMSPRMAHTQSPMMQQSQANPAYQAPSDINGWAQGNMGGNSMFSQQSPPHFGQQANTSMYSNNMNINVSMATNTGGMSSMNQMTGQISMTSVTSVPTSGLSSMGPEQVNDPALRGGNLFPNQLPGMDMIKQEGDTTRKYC

Row | Compound | inhibition
41 | CCOC(=O)[C@]12CCCC=C1N(Cc1cccc3ccccc13)C(=O)[C@H](CC(=O)N1CCOCC1)C2 | -11% (inactive)
42 | Cc1cc(=O)c2ccccc2n1Cc1ccccc1 | 18.6% (inactive)
43 | Cc1cc(Cl)ccc1OCCCC(=O)NO | 32.7% (inactive)
44 | CC1CN(C(=O)CCC(=O)N2CCN(c3cccc(C(F)(F)F)c3)CC2)c2ccccc2O1 (stereo not given) | 23.5% (inactive)
45 | COc1cc(NC(=O)CSc2nnc3c(C)cc4cc(C)cc(C)c4n23)c(C(=O)O)cc1OC | -11.4% (inactive)
46 | COc1ccc2nc(NC(=O)C3CCN(S(=O)(=O)c4cccc5nsnc45)CC3)sc2c1 | 52.5% (active)
47 | COc1ccc2c(c1)CCCN2C(=O)C1CCCN(S(=O)(=O)c2ccc(C(C)(C)C)cc2)C1 (stereo not given) | 15.7% (inactive)
48 | CCC/C(C#Cc1cc(OC)cc(OC)c1)=C1/c2ccccc2C(=O)N1c1ccccc1 | -4.64% (inactive)
49 | O=C(CCCN1C(=O)/C(=C/c2cccs2)SC1=S)Nc1ccccn1 | 10.9% (inactive)
50 | c1nnc2c3c4c(sc3ncn12)CCC4 | 26.2% (inactive)
51 | CCOc1ccc(/C=C/c2c([N+](=O)[O-])c(=O)n(C)c(=O)n2C)cc1 | 2.26% (inactive)
52 | CC(=O)Nc1c([N+](=O)[O-])cc(C)c(Cl)c1[N+](=O)[O-] | 3.8% (inactive)
53 | Cc1csc2ncnc(N3CCN(C(=O)Nc4ccc(OC(F)(F)F)cc4)CC3)c12 | 26.6% (inactive)
54 | O=C1NC(Cc2ccc(O)cc2)c2nc3cc(Cl)ccc3c(=O)n2-c2ncccc21 (stereo not given) | -15.2% (inactive)
55 | COc1ccc(-c2nnc(SCc3cccc(F)c3)n2-c2ccccc2)cc1 | -7.06% (inactive)
56 | O=C(NC1CCCC1)C(c1ccccc1)n1c(CSCCOc2ccccc2)nc2ccccc21 (stereo not given) | 80.3% (active)
57 | Cc1ccc(S(=O)(=O)NNC(=O)c2sc(=S)n(C)c2C)cc1 | -17.1% (inactive)
58 | O=C(CN1CCN(S(=O)(=O)c2ccc(F)c(F)c2)CC1)Nc1ccccc1C(=O)NC1CC1 | -35.8% (inactive)
59 | CC(C(=O)NC(C)(C)C)N(C(=O)CS(=O)CC(=O)Nc1ccc(F)cc1)c1ccccc1F (stereo not given) | -14.3% (inactive)
60 | COc1ccc(/C=C2\SC(=S)N(CCCC(=O)NNC(=O)c3ccccc3O)C2=O)cc1 | 93.1% (active)

Row | Compound | inhibition
61 | COc1ccccc1NC(=S)N1CCCCCC1 | -14.3% (inactive)
62 | CCn1c(C2CCN(S(=O)(=O)c3ccc(OC)cc3)CC2)n[nH]c1=S | -16.9% (inactive)
63 | COc1ccc(S(=O)(=O)N2CCCCCC2)cc1C(=O)NCc1ccco1 | 1.95% (inactive)
64 | O=S1(=O)CCS(=O)(=O)C1c1ccccc1 | -3.12% (inactive)
65 | O=S(=O)(c1ccccc1)N1CCC(O)(CSc2ccc(F)cc2)CC1 | 13.4% (inactive)
66 | COc1ccc(-c2nc(NC(=O)C3CC(=O)N(c4ccc5c(c4)OCCO5)C3)sc2C)cc1 (stereo not given) | 50.7% (active)
67 | Cc1cccc(NS(=O)(=O)c2ccc(C)c(C(=O)NC3CCN(Cc4ccccc4)CC3)c2)c1 | 6.89% (inactive)
68 | CC(=O)Nc1ccc(Nc2cc(C)nc3c(-c4ccccc4)cnn23)cc1 | 35.7% (inactive)
69 | Cc1cc(C)c2c3c(sc2n1)C(=O)N(c1ccccc1C)CC(=O)N3 | 5.22% (inactive)
70 | CC(C)c1ccccc1NC(=O)COC(=O)CCN1C(=O)/C(=C\C=C\c2ccccc2)SC1=S | 77.6% (active)
71 | CCOC(=O)N1C(=O)[C@@](c2ccc(Cl)cc2)(C(C)C)N1C(=O)OCC | 16.6% (inactive)
72 | O=C(N=C1SC2CS(=O)(=O)CC2N1Cc1ccccc1)C1CCCO1 (stereo not given) | -2.87% (inactive)
73 | COc1ccccc1NC(=O)C(C)OC(=O)c1cc2ccccc2[nH]1 (stereo not given) | 17.2% (inactive)
74 | O=S(=O)(Cc1ccccc1Cl)NCCc1ccc(F)cc1 | -1.95% (inactive)
75 | Cc1cccc(N(Cc2cc(=O)[nH]c3ccccc23)C(=O)CCl)c1 | 83% (active)
76 | O=C(c1ccccc1)N1CCN(c2ncnc3sc4c(c23)CCC4)CC1 | 37.1% (inactive)
77 | COc1ccc(NC(=O)c2cccc(N3C(=O)c4cccc([N+](=O)[O-])c4C3=O)c2)cc1 | -27.1% (inactive)
78 | O=c1[nH]sc2ccccc12 | 8.22% (inactive)
79 | COC(=O)c1cc(=O)n(-c2ccccc2)c(=Nc2ccccc2)s1 | 24.4% (inactive)
80 | COC(=O)c1ccc(CN2CCc3ccc(NC(=O)c4ccncc4)cc3C2)cc1 | 26.8% (inactive)
